Test results reported in PubChem BioAssay AID1347385 (Zoeller Lab, School of Medicine, Boston University, 2020).
Out of some 20,000 compounds screened, about 85 (0.4%) were called active.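 How the source made its calls: active means cell survival signal 2 SD away from solvent-only control wells, confirmed on one or two retests; inactive means the rest.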 For the sample, actives were picked, then their nearest neighbours and some compounds at random.

Experiment: phospholipid synthesis inhibitors, CHO cells, primary screen, ZR-82 cells, Enamine library, screen 3 (AID 1347385);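 further: 3 h compound exposure then viability read about one day after UV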
Conditions: ZR-82 CHO cells, pyrene fatty acid UV survival, CellTiter Blue, peroxisome-deficient CHO-K1 mutant line, plus DGAT-1, DGAT-2 and ACAT inhibitors; at 10 µM unless noted

SMILES | outcome
Cc1ccc(C)n1-n1c(C)nc2sc3c(c2c1=O)CCCC3 | inactive
FC(F)(F)C(=NCc1ccco1)NC1(C(Cl)(Cl)Cl)Oc2ccccc2O1 | inactive
O=c1/c(=C/c2ccccc2I)sc2nc3ccccc3n12 | inactive
C=CCN=c1scc(-c2ccc(OC)cc2)n1/N=C/c1ccc(OC(F)F)cc1 | inactive [setting not given]
CC1=C(C(C)C)Nc2nnnn2C1c1ccc(Br)cc1 (stereo unspecified) | inactive
COCCn1c(C)cc(C(=O)COC(=O)Cn2c(C)csc2=O)c1C | inactive
O=S1(=O)CCC(N(Cc2ccco2)S(=O)(=O)c2ccc(S(=O)(=O)N3CCCC3)cc2)C1 (stereo unspecified) | inactive
Clc1ccccc1C1Oc2ccccc2C2CC(c3ccc4c(c3)OCCO4)=NN21 (stereo unspecified) | inactive
Cc1cc2ncn(Cc3ccc(C(C)C)cc3)c2cc1C | inactive
Nc1nnc(SCC(=O)O)s1 | inactive
COC(=O)c1noc(C(=O)OC)c1O | inactive
O=C(Nc1ccccc1)NC(NC(=S)Nc1ccc(I)cc1)C(Cl)(Cl)Cl (stereo unspecified) | inactive
O=C(O)CCN1C(=O)C2CC=CCC2C1=O (stereo unspecified) | inactive
O=C(CSc1ncnc2sc3c(c12)CCC3)N1CCCCC1 | inactive
COc1ccc(-c2noc(CSc3ncccn3)n2)cc1OC | inactive
Cc1noc(C)c1S(=O)(=O)Nc1ccc(NS(=O)(=O)c2ccc3c(c2)OCCCO3)cc1 | inactive
O=C(C1CCCCC1)N1N=C2/C(=C/c3ccco3)CCCC2C1c1ccco1 (stereo unspecified) | inactive
CCCCn1c(N)c(N(CC)C(=O)/C=C/c2ccco2)c(=O)[nH]c1=O | inactive
CCOC(=O)/C=C1\SCC(=O)N1CCSc1nnc(C)s1 | inactive
O=[N+]([O-])c1ccc(NN=C2C3CC4CC(C3)CC2C4)c(S(=O)(=O)Nc2ccc(Cl)cc2)c1 | inactive
Cn1c(C(F)(F)F)nn(CN2CCN(c3cccc(C(F)(F)F)c3)CC2)c1=S | inactive
COc1ccc(OC)c(C2CC(c3ccco3)=NN2S(C)(=O)=O)c1 (stereo unspecified) | inactive
O=C(CN1C(=O)NC2(CCCC2)C1=O)NC1CCSc2ccc(F)cc21 (stereo unspecified) | inactive

SMILES | outcome
C(=N\n1c(-c2ccc(-c3ccccc3)cc2)csc1=NCCc1ccccc1)/c1ccccn1 | inactive [setting not given]
NC1=NC(c2c(Cl)cccc2Cl)n2c(nc3ccccc32)N1 (stereo unspecified) | inactive
CN(C)C(=O)CN(C)C(=O)CN1C(=O)NC2(CCCCCC2)C1=O | inactive
CCNC(=S)N1CCN(S(=O)(=O)c2ccc(Cl)s2)CC1 | inactive
CCOC(=O)Cc1n[nH]c(=S)n1C1CCCC1 | inactive
FC(F)(F)c1ccc(Oc2ccc(Cl)c3cccnc23)nc1 | inactive
O=C(O)c1sc2cc(F)ccc2c1Cl | inactive
CCOc1cc(C)c(S(=O)(=O)N2CCCC2)cc1C(C)C | inactive
O=[N+]([O-])c1cc(CN2CCOCC2)c2c(c1)OCOC2 | inactive
C(=N\n1c(-c2ccco2)csc1=NC1CCCCC1)/c1ccccn1 | inactive [setting not given]
O=C(OCc1cc([N+](=O)[O-])cc2c1OCOC2)C1CCC1 | inactive
C=CCn1c(SCc2c(C)noc2C)nc2sc3c(c2c1=O)CCC(C)C3 (stereo unspecified) | inactive
CC1(C)CCCC(C)(C)N1Sc1ccccc1 | inactive
Cc1nc2sc3c(c2c2nnnn12)CCCC3 | inactive
CC(C)CC(C(=O)NNC(=O)c1ccco1)N1C(=O)C2CC=CCC2C1=O (stereo unspecified) | inactive
CC1CCN(C2=NS(=O)(=O)c3ccccc32)CC1 | inactive
O=C(CSc1nc2ccccc2nc1SCC(=O)c1cc2ccccc2o1)c1cc2ccccc2o1 | inactive
O=c1oc2cc(O)c(Cl)cc2c2c1CCCC2 | inactive
O=c1/c(=C/c2ccc(F)cc2)sc2n1CCN=2 | inactive
O=S1(=O)N=C(N2CCC(c3nc4ccccc4o3)CC2)c2ccccc21 | inactive
Oc1ccc(-c2onc3ccc(Cl)cc23)cc1 | inactive
c1ccc(CCc2nc(-c3ccncc3)no2)cc1 | inactive
Cc1ccc(C)c(C2C3=C(CC(C)(C)CC3=O)Nc3nc(-c4cccnc4)nn32)c1 (stereo unspecified) | inactive

SMILES | outcome
Nc1ccc([N+](=O)[O-])c(OC(F)F)c1 | inactive
O=C(COC(=O)Cn1cc(C(F)(F)F)ccc1=O)NC(=O)NC1CCCC1 | inactive
C=CCOc1c(Cl)cc(S(=O)(=O)c2cc(Cl)c(O)c(Cl)c2)cc1Cl | inactive
O=c1oc2ccccc2c(O)c1C=Nc1ccccc1Br | inactive
CC(C)NC(=S)NN=C1CCCCCCCCCCC1 | inactive
COc1cc(NC(=S)Nc2ccc(SC(F)F)cc2)cc(OC)c1OC | inactive
O=C(COC(=O)CCNC(=O)NC12CC3CC(CC(C3)C1)C2)NCC(F)(F)F | inactive
CCOC(=O)c1c(N)sc2c1CCCS2 | inactive
FC(F)Oc1ccc(C2Oc3ccccc3C3CC(c4ccccc4)=NN32)cc1 (stereo unspecified) | inactive
c1ccc(C2=NNC(c3ccccc3)C2)cc1 (stereo unspecified) | inactive
O=C1OC(c2ccccc2)=N/C1=C\c1ccc(C(F)(F)F)cc1 | inactive
C#CC(CC)(CC)NC(=O)CCc1nc2sc3c(c2c(=O)[nH]1)CCCC3 | inactive
Cc1cc(-c2csc(N)n2)c(C)c(C)c1C | inactive
COc1ccc(C2=CC(c3ccc(OC)cc3)n3nnnc3N2)cc1 (stereo unspecified) | inactive
S=C(Nc1ccc(Cl)c(Cl)c1)NC12CC3CC(CC(C3)C1)C2 | inactive
CC(C)CN(C(=O)CSc1nncn1C)C1CCS(=O)(=O)C1 (stereo unspecified) | inactive
CC(=O)c1c(C)[nH]c(C(=O)OCC(=O)c2cc(C)n(CC3CCCO3)c2C)c1C (stereo unspecified) | inactive
O=P1(Nc2cc(C(F)(F)F)ccc2Cl)C=C(c2ccccc2)OC(c2ccccc2)=C1 | inactive
FC(F)(F)C(=NC1(C(Cl)(Cl)Cl)Oc2ccccc2O1)Nc1ccccn1 | inactive
C=CCN(CC=C)CC(=O)Nc1sc2c(c1C(N)=O)CCCC2 | inactive
C=CCN1C(=O)/C(=C/c2c(NC3CC(C)(C)NC(C)(C)C3)nc3ccc(C)cn3c2=O)SC1=S | inactive
Cc1cc(C(=O)Cn2cnc3c2c(=O)n(C)c(=O)n3C)c(C)n1CCC1=CCCCC1 | inactive
CCN(CC)c1ccc([P+](CC)(c2ccc(N(CC)CC)cc2)c2ccc(N(CC)CC)cc2)cc1 | inactive

SMILES | outcome
C=CCNC(=S)NN=C1c2ccccc2-c2ccccc21 | inactive
CCNc1n[nH]c(=S)s1 | inactive
O=C1C=CC(=O)N1c1ccc(Br)cc1 | inactive
CC(Sc1nnc(-c2ccc(C(C)(C)C)cc2)o1)c1nnc(-c2ccc([N+](=O)[O-])cc2)o1 (stereo unspecified) | inactive
Brc1ccccc1C1N=C(c2ccccc2)NO1 (stereo unspecified) | inactive
S=C(NCCc1ccccc1)N/N=C1\CC2CC=CC12 (stereo unspecified) | inactive [setting not given]
CCOC(=O)c1sc2nc(C(C)Sc3ncnc4sc5c(c34)CCC5)[nH]c(=O)c2c1C (stereo unspecified) | inactive
Clc1ccc(C=Nc2ccc3c(c2)OCO3)c(Cl)c1 | inactive
CCOC(=O)c1c(C)[nH]c(C(=O)OCC(=O)C(C)(C)C)c1C | inactive
Cc1cc(C(=O)C(C)n2cnc3c2c(=O)n(C)c(=O)n3C)c(C)n1Cc1ccco1 (stereo unspecified) | inactive
c1ccc2c(c1)OCCOCCOCCOc1ccccc1OCCOCCO2 | inactive
S=c1n(CN2CCOCC2)nc(Cc2cccs2)n1C1CCCCC1 | inactive
FC(F)Sc1nc(-c2ccc(Br)cc2)nc2ccccc12 | inactive
CC(C)(C)C1CCC(C(=O)OCC(=O)c2ccc(Cl)s2)CC1 (stereo unspecified) | inactive
Cc1cc(NC(=O)COC(=O)C2=NNC(=O)CC2)no1 | inactive
Cn1cc(-c2nn(-c3ccccc3)cc2/C=N/NC(N)=S)c2ccccc21 | inactive [setting not given]
O=[N+]([O-])c1ccc(-c2c[n+](=O)c3c(n2[O-])CCCCC3)cc1 | inactive
Cc1nnc(NC(=O)NCC2(C)CC(NC(=O)Nc3nnc(C)s3)CC(C)(C)C2)s1 (stereo unspecified) | inactive
Clc1ccc2c(NN=C3c4ccccc4-c4ccccc43)ccnc2c1 | active
Ic1ccc2c(c1)Cc1ccccc1-2 | inactive
CCOC(=O)c1c(C)[nH]c(C(=O)Cn2ncc(Cl)c(Cl)c2=O)c1C | inactive
CN(C(=O)COC(=O)CN1C(=O)NC2(CCCC2)C1=O)C1CCCCC1 | inactive
COc1ccc(OCCN2CCN(C(=N)N)CC2)cc1 | inactive

SMILES | outcome
Nc1scc[n+]1Cc1cccc2cccnc12 | inactive
Cc1nc(SCC(=O)N2CCNC2=O)n(CC(C)C)c1C | inactive
O=C(NC1CCCCCCC1)c1ccc(=O)[nH]c1 | inactive
CC(C)N(CCNS(=O)(=O)c1ccccc1)C(C)C | inactive
O=S1(=O)CCC(NS(=O)(=O)c2ccc(Cl)c(Cl)c2)C1 (stereo unspecified) | inactive
Cc1noc(C)c1COc1ncnc2sc3c(c12)CCCC3 | inactive
CC(C)=CCC/C(C)=C/C=N/Nc1ccc([N+](=O)[O-])cc1 | inactive [setting not given]
CN(C1CCCCC1)S(=O)(=O)c1ccc2c(c1)OCCCO2 | inactive
CC(N=C1NS(=O)(=O)c2ccccc21)C(=O)OC1CCOC1=O (stereo unspecified) | inactive
Cc1sc2ncnc(SCC(=O)c3c(N)n(CC(C)C)c(=O)n(C)c3=O)c2c1C | inactive
O=C1CCC(C(=O)OCC(=O)c2ccc(Br)s2)=NN1 | inactive
S=C(N=P(c1ccccc1)(N1CCOCC1)N1CCOCC1)NCc1cn2ccccc2n1 | inactive
O=C(COc1ncnc2sc3c(c12)CCC3)c1ccc(Cl)s1 | inactive
Brc1ccc2nc(-n3nc4ccccc4n3)nc(-c3ccccc3)c2c1 | inactive
COCCNC(=O)NC(=O)N(C1CCCCC1)S(C)(=O)=O | inactive
Nc1c(C(=O)CSc2cc(F)ccc2F)c(=O)[nH]c(=O)n1C1CC1 | inactive
C=CCNS(=O)(=O)c1ccc2c(c1)OCCO2 | inactive
O=C(Nn1c(-c2cccs2)nc2sc3c(c2c1=O)CCCC3)c1cccs1 | inactive
Clc1ccc(Cl)c(-c2ccc(-c3ncc(-c4cccs4)o3)o2)c1 | inactive
